PubChem BioAssay AID588335 (The Scripps Research Institute Molecular Screening Center, 2011)
The campaign covered roughly 360,000 compounds. About 4,500 (1.2%) were called active. Cut-off read from the data, not from the text of the source: active = inhibition above about 30%; inactive = the rest. The list comes from a sample in which actives are over-represented; it also holds similar structures and randomly drawn compounds.

test: inhibition of GDH and TPI enzymes – biochemical, absorbance, full deck, artefact control for M. tuberculosis FBA inhibitor project, primary screen (AID 588335); conditions: GDH-TPI coupled enzyme counterscreen, NADH absorbance; at 4.8 µM; active compounds read high;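 note: 0% = DMSO wells and 100% = wells lacking the enzyme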

Row | Compound | inhibition
1 | COc1cccc(C2/C(=C(/O)c3ccc(F)cc3)C(=O)C(=O)N2CCN(C)C)c1 (centres undefined) | 10.2% (inactive)
2 | CC1(C)CC(=O)C2=C(C1)NCN(CCCN1CCOCC1)C2 | 6.39% (inactive)
3 | Cc1ccc2c(O)c(Cc3ccccc3)c(=O)[nH]c2n1 | 12.7% (inactive)
4 | CCOc1cc(/C=C2\SC(N3CCCC(C)C3)=NC2=O)ccc1O (centres undefined) | 14.5% (inactive)
5 | COc1ccc(-c2nonc2NC(=O)c2oc3ccc(F)cc3c2C)cc1OC | -4.27% (inactive)
6 | CCCCOc1ccc(N(CC(=O)NCC2CCCO2)C(=O)CCC(=O)Nc2cc(C)ccn2)cc1 (centres undefined) | 12.4% (inactive)
7 | CN(C)/C=C1/C(=O)Nc2ccccc21 | 36.4% (active)
8 | C/C(=N\Nc1cccc(C(=O)O)c1)c1ccc2c(c1)Nc1ccccc1S2 | 7.28% (inactive)
9 | CCOC(=O)N1CCN(C(=O)c2ccc3nc4cc(Cl)ccc4c(=O)n3c2)CC1 | -6.67% (inactive)
10 | CCOc1ccc(C(C(=O)NCCOC)N(CCOC)C(=O)CCC(=O)Nc2ccccn2)cc1 (centres undefined) | 5.17% (inactive)
11 | Cc1c(/C=N/N2C(=O)C3C4C=CC(C4)C3C2=O)c2ccccc2n1C (centres undefined) | 21.5% (inactive)
12 | O=C(C[C@H]1C(=O)N(c2ccc(F)c(F)c2)C[C@@H]1Cc1ccccc1)Nc1ccccc1 | -1.2% (inactive)
13 | CC(C)(C)NC(=O)COC(=O)c1cc(Br)ccc1Cl | -3.49% (inactive)
14 | CSc1nc2nc3c(c(=O)n2[nH]1)CCC3 | 5.66% (inactive)
15 | Cc1cccc2nc(CNc3ccc(F)cc3)cn12 | 10.8% (inactive)
16 | CCn1cc(/C=C(\NC(=O)c2cc(OC)c(OC)c(OC)c2)C(=O)N2CCN(C)CC2)c2ccccc21 | 27.5% (inactive)
17 | O=C(CN1CCCCCC1)Nc1c(Cl)cc(Cl)cc1Cl | 3.42% (inactive)
18 | Cc1c(-c2nn(C)c(=O)c3ccccc23)oc2ccc(F)cc2c1=O | 18% (inactive)
19 | C/C(=N\NC(=O)c1cccnc1)c1ccc(-n2ccnc2)cc1 | 12.6% (inactive)
20 | COc1cccc(-n2c(SCC(=O)NC3CCCCC3)nc3n[nH]c(C)c3c2=N)c1 | 0.37% (inactive)
21 | CC1(C)CC(N(Cc2ccccc2)C(=O)Cc2ccccc2)CCO1 (centres undefined) | -7.26% (inactive)
22 | Cn1c(=NC(=O)c2cnccn2)sc2ccccc21 | 29.1% (inactive)
23 | CCOC(=O)C(CC)Sc1ncnc2c1nnn2-c1ccc(F)cc1 (centres undefined) | 11.2% (inactive)
24 | Cc1cccc(CCNS(=O)(=O)c2ccc(S(=O)(=O)NC3CCCC3)cc2)c1 | 10.9% (inactive)

Row | Compound | inhibition
25 | NC1=NC(=O)S/C1=C\c1ccc(O)cc1 | 15.8% (inactive)
26 | Cc1c(C)c2c(OCC(=O)NCCCO)cc3c(c2oc1=O)CCC(C)(C)O3 | 15% (inactive)
27 | CC(C(=O)Nc1ccc(F)c(F)c1F)N1CCCCCC1 (centres undefined) | -6.72% (inactive)
28 | CCOc1ccc(NC(=O)CN(C)CC(=O)NC(C)c2ccccc2)cc1OCC (centres undefined) | 11% (inactive)
29 | CCn1c(=O)c2cc(C(=O)Nc3cccc(C(C)=O)c3)sc2c2ccccc21 | -0.68% (inactive)
30 | CCC1=C(OC(=O)N(CC)CC)N2C(=O)OC(=NCC3CC3)[C@]2(C)[C@H]2C1=CC[C@H]1C(=O)N(CC(=O)OC)C(=O)[C@H]12 | 9.36% (inactive)
31 | Cc1cc(=O)oc2c3c(cc(OCC(=O)NCC(O)c4ccccc4)c12)OC(C)(C)CC3 (centres undefined) | 15.3% (inactive)
32 | CCOC(=O)c1nc(Nc2ccc(C(=O)OC)cc2)c2ccccc2n1 | 33.2% (active)
33 | CCN(/N=C/c1ccc(N(C)C)cc1)c1nc2ccccc2[nH]1 | 31.3% (active)
34 | O=C(CN1C(=O)NC2(CCCC2)C1=O)OCCOc1ccc(F)cc1 | -5.15% (inactive)
35 | CN(C(=O)CN1C(=O)S/C(=C\c2ccccc2F)C1=O)C1CCS(=O)(=O)C1 (centres undefined) | 9.17% (inactive)
36 | O=C(N/N=C/c1ccc(Br)o1)c1cncc(Br)c1 | 33.6% (active)
37 | CN1CCN(CCCNC(=O)c2cc3c(=O)oc4ccccc4c3s2)CC1 | 31.1% (active)
38 | O=C(O)CCn1c(O)c(C=C2N=c3ccccc3=N2)sc1=S | 22.8% (inactive)
39 | Cn1cccc1/C=N/NC(=O)c1ccc(OC(F)(F)C(F)F)cc1 | 35.9% (active)
40 | O=Cc1cn(CCOc2ccc(F)cc2)c2ccccc12 | 7.08% (inactive)
41 | COc1ccc(N(CC(=O)N/N=C/c2cccs2)S(=O)(=O)c2ccc(OC)c(OC)c2)cc1 | 7.97% (inactive)
42 | CC1CC(=NNC(=O)C2COc3ccccc3O2)CC(C)(C)C1 (centres undefined) | -8.18% (inactive)
43 | CCCC(CCC(=O)OC)(C(=O)OCC)c1csc(N)n1 (centres undefined) | 13% (inactive)
44 | CC(Oc1ccc2c(-c3ccccc3)cc(=O)oc2c1)C(=O)NC(Cc1c[nH]c2ccccc12)C(=O)O (centres undefined) | 15.9% (inactive)
45 | CCN(CC)C(=O)C(C)N1c2cccc3cccc(c23)S1(=O)=O (centres undefined) | 9.73% (inactive)
46 | C=CCCC(=O)Nc1nc(C)c(-c2csc(Nc3ccc(Cl)cc3)n2)s1 | 16.8% (inactive)
47 | COc1cc(S(=O)(=O)N2CCN(C(=O)C3CC3)CC2)ccc1NC(C)=O | 7.35% (inactive)
48 | COc1ccc(/C=N/OCc2ccccc2C#N)c(OC)c1 | -3.57% (inactive)

Row | Compound | inhibition
49 | COCOc1cc(O)c(C(=O)/C=C/c2ccc(OCOC)c(OCOC)c2)c(OCOC)c1 | 6.25% (inactive)
50 | Cn1cnnc1Sc1ccc(S(C)(=O)=O)cc1[N+](=O)[O-] | 13% (inactive)
51 | CC(=O)Nc1ccc(S(=O)(=O)NCC(=O)OCC(=O)c2ccc[nH]2)cc1 | 4.57% (inactive)
52 | CC(C)NC(=O)NCCCCCCS(C)=O (centres undefined) | 16.7% (inactive)
53 | O=C(Cc1ccccn1)c1ccc(O)cc1O | 33.6% (active)
54 | Cc1ccccc1/C=C\c1nc(O)c([N+](=O)[O-])c(=O)[nH]1 | 34.9% (active)
55 | O=C(/C=C/c1ccc2c(c1)OCCO2)c1ccc(O)cc1 | 37.5% (active)
56 | Cc1ccc(-c2nn(C(C)(C)C)c3ncnc(N)c23)cc1 | 11.5% (inactive)
57 | CC(C)(C)c1ccc(NC(=O)COC(=O)CCc2nc3ccccc3c(=O)[nH]2)cc1 | 3.69% (inactive)
58 | Cc1ccc(C(=O)N/C(=C/c2cccs2)C(=O)N2CCCCC2)cc1 | 1.16% (inactive)
59 | CCNC(=S)N(CCN(CC)CC)Cc1cc2cc3c(cc2[nH]c1=O)OCCO3 | 27.9% (inactive)
60 | CC(C)NC(=O)C(c1ccc(F)cc1)N(C(=O)CCC(=O)Nc1ccccn1)c1ccccc1F (centres undefined) | 3.77% (inactive)
61 | O=C(Nc1ccc(C(=O)O)cc1)/C(=C/c1ccc([N+](=O)[O-])cc1)NC(=O)c1ccccc1 | 32.9% (active)
62 | Cc1csc(Nc2ccc(Cl)cc2)[n+]1-c1ccc(Cl)cc1 | 2.24% (inactive)
63 | Cc1ccc(C(=O)N[C@H](C(=O)N2CCN(c3ncccn3)CC2)C(C)C)cc1 | 4.42% (inactive)
64 | CCN(CC)CCn1c(N)c(S(=O)(=O)c2ccccc2)c2nc3ccccc3nc21 | 31% (active)
65 | COc1ccc(/C=N/n2nnnc2N)cc1OC | 21.5% (inactive)
66 | CCN(CC)C(=O)C1CCCN(Cc2cccc(Cl)c2)C1 (centres undefined) | 11.3% (inactive)
67 | CC1(C)CC(=O)C/C(=N\NC(=O)c2cccs2)C1 | 17.8% (inactive)
68 | COc1cc(C(F)(F)F)nc2c(Br)c(C(C)(C)C)nn12 | 11.5% (inactive)
69 | CCN(CC(=O)NC(=O)NCc1ccccc1)Cc1nc2ccccc2c(=O)[nH]1 | -1.22% (inactive)
70 | Cc1cc(NCc2ccco2)n2c(nc3ccccc32)c1C#N | 8.76% (inactive)
71 | CC(C)(C)CC(C)(C)NCC(O)COCCOc1ccc(Br)cc1 (centres undefined) | -7.87% (inactive)
72 | O=C(NCc1cccnc1)c1cc(C2CCCCN2C(=O)CCc2ccccc2)on1 (centres undefined) | 1.83% (inactive)

Row | Compound | inhibition
73 | Cn1c(=O)[nH]c(=O)c2c1nc(NCCCn1ccnc1)n2Cc1cccc(Br)c1 | 33.2% (active)
74 | C=C(C)CNC(=S)/N=c1\scc(C)n1CC | 13.2% (inactive)
75 | COCCCNC(=S)N(Cc1ccccc1)Cc1ccc(F)cc1 | -5.1% (inactive)
76 | CCOc1ccccc1/C=N/Nc1nc2ccccc2o1 | 8.78% (inactive)
77 | Cc1cccc(C)c1NC(=O)CNC(=O)c1ccc2c(c1)OCCO2 | -1.08% (inactive)
78 | CCn1c(SCC(=O)NC2CC2)nnc1-c1ccccc1OC | -0.34% (inactive)
79 | O=C(Nc1ccc2c(c1)nc1n2CCCCC1)c1cc(S(=O)(=O)N2CCOCC2)ccc1Cl | -14.1% (inactive)
80 | Cc1cc(NC(=O)/C=C/C(=O)N(c2ccccc2C)C(C(=O)NC2CCCC2)c2ccc(F)cc2)no1 (centres undefined) | 15.8% (inactive)
81 | CN1CCC(=NNC(=O)CN(c2cccc(Cl)c2)S(C)(=O)=O)CC1 | 3.59% (inactive)
82 | COCCNC(=S)N(CCc1c(C)[nH]c2ccc(C)cc12)Cc1cccnc1 | 0% (inactive)
83 | C=CCn1c(=NC(=O)c2cccs2)sc2cc(NC(C)=O)ccc21 | 31.8% (active)
84 | Cc1cc(-c2ccccc2)nc(N2CCC(C(=O)NC34CC5CC(CC(C5)C3)C4)CC2)n1 | -1.41% (inactive)
85 | CN1C(CC(=O)Nc2ccc(Br)cc2)c2ccccc2CC1(C)C (centres undefined) | 2.84% (inactive)
86 | COCCOC(=O)c1sc(=S)n(CCOC)c1N | 11.4% (inactive)
87 | CC1CCN(C(=O)Cn2cc(C(=O)c3ccco3)c3ccccc32)CC1 | 21.1% (inactive)
88 | Cc1ccc(-n2nc3cc(C)c(NC(=O)c4cccnc4)cc3n2)cc1 | 15.4% (inactive)
89 | O=C(Nc1sc2c(c1-c1nc3ccccc3[nH]1)CCCC2)C1CC1 | 12.9% (inactive)
90 | O=C(N/N=C/C=C/c1ccco1)c1cccs1 | 46.5% (active)
91 | COc1ccc(N)cc1NC(=O)CN1CCOCC1 | -1.77% (inactive)
92 | CC(=O)Nc1nc(C)c(-c2csc(Nc3ccc(S(N)(=O)=O)cc3)n2)s1 | 33.8% (active)
93 | CCOc1ccc(/C=C(/NC(=O)c2ccccc2)C(=O)NCCC(=O)O)cc1 | 0.32% (inactive)
94 | CCc1ccc(/C=C2\SC(N3CCOCC3)=NC2=O)cc1 | 30.8% (active)
